# Data from PubChem BioAssay (NCATS).
# Unmarked numbers belong to inactive results. Results filed as inconclusive are left out. A call without a number means that no potency is given here. The source made the active and inactive calls. Unless noted, calls come from the whole dose curve; as a rule, active = well fitted curve in the direction sought with a large enough effect; inconclusive = small, poorly fitted or top-dose-only effect, or another doubt; inactive = no such curve, though single readings can be large; an effect the other way counts as inactive or inconclusive.
# Assays:
# [1] = NFAT Signaling Pathway (AID 444; active = well fitted curve in either direction with a large enough effect, not every such curve was filed as active;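 note: carbachol stimulus at about its EC50 of 1 µM final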); settings: Jurkat NFAT-bla M1, carbachol, beta-lactamase ratio, 5 h; at 17.2 µM (top of the series) unless noted
# In short: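 Read-out: CCF4 FRET ratio (460 nm/530 nm) after 1 h RT dye loading, used for %activity and AC50 from titration series. Cells: Jurkat NFAT-β-lactamase/M1 line, treated with compound plus 1 uM carbachol for 5 h, 37 °C.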
# [2] = target: Glucocorticoid receptor (Homo sapiens) (UniProt P04150); experiment: GR-GFP Redistribution (AID 450;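 active = compounds whose dose series gives a full or clear partial fitted curve of increased nuclear translocation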; note: potency is the fitted concentration of half-maximal effect)
# [3] = Stat Signaling Pathway (AID 446; active = well fitted curve in either direction with a large enough effect, not every such curve was filed as active;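 note: ME-180 cervical cancer cells given 40 pM IL-6 alongside compound; SIE-controlled beta-lactamase reporter measured as 460/530 nm FRET emission ratio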); settings: ME-180 (cervical carcinoma) SIE beta-lactamase reporter, IL-6 stimulated, 5 h; at 17.2 µM (top of the series) unless noted
# In short: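 Overnight-plated ME-180 cells bearing a STAT Inducible Element beta-lactamase reporter; 5 h co-exposure to compound and 40 pM IL-6; values normalized to 300 pM IL-6 and 125 nM JAK inhibitor controls.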
# [4] = target: Glucocorticoid receptor (Homo sapiens) (UniProt P04150); experiment: GR-EFC Redistribution (AID 451; calls by dose curve; note: potency is the fitted concentration of half-maximal effect); settings: CHO-K1 GR-EFC translocation, beta-gal luminescence, 2 h
# In short: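 Translocation of GR-ED fusion to nuclear EA restores b-gal, read by luminescence after 1 h room-temperature detection. Engineered CHO-K1 biosensor cells, 1,000/well, exposed 2 h at 37 C to titrations up to 46 uM final.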
# [5] = target: Mitogen-activated protein kinase 10 (Mus musculus) (UniProt Q61831); experiment: JNK3 AlphaScreen Assay (AID 530; active = well fitted curve in either direction with a large enough effect, not every such curve was filed as active;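 note: kinase came from lysate of stimulated human HepG2 cells; signal reports phosphorylation of biotinylated GST-cJun 1-79 at Ser73 with 10 µM ATP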)
# In short: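 Kinase buffer: 20 mM Tris-HCl pH 7.6, 10 mM MgCl2, 1 mM DTT, 0.1 mM Na3VO4, 0.01% Tween-20; ATP 10 uM. Substrate biotin-GST-cJun(1-79), enzyme from activated HepG2 lysates. Detection by Ser73 phospho-antibody AlphaScreen.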
# [6] = target: Guanine nucleotide-binding protein G(i) subunit alpha-1 (Homo sapiens) (UniProt P63096); experiment: qHTS Assay for Inhibitors of RGS12 GoLoco Motif Activity (Green Fluorophore) (AID 879);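 note: negative values mean loss of peptide binding seen as reduced polarization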
# In short: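 A drop in FITC polarization marked displacement of the FITC-tagged RGS12 GoLoco peptide (10 nM) from Gαi1 (50 nM). Compounds were incubated 10 min at room temperature in Tris pH 7.5 buffer containing 150 mM NaCl, 0.1 mM GDP and 0.05% NP40; unlabeled peptide titration served as control.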
# [7] = qHTS Assay for Identification of Small Molecule Antagonists for NFkB Signaling Pathway (AID 895; active = well fitted inhibition curve with a large enough effect in the signal ratio, with a control signal flat, not every such curve was filed as active; the % refers to the signal ratio; note: potency is the fitted concentration of half-maximal effect)
# In short: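 Beta-lactamase reporter read-out (460 and 530 nm emission ratio, 405 nm excitation, 2 hrs substrate loading RT) after 5 hr stimulation with 10 pM TNF alpha in compound-treated NFkB-bla ME-180 cells in low-serum medium.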
# [8] = qHTS Assay for Identification of Small Molecule Agonists for Thrombopoietin (TPO) Signaling Pathway (AID 917)
# In short: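 Luciferase reporter (Glycoprotein IIb promoter) in IL-3-deprived Ba/F3 cells carrying human TPO receptor; compounds co-added with 26 pM TPO, incubated 24 h, 37 C. Steadylite luminescence measured after 10 min.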
# [9] = target: Muscarinic acetylcholine receptor M1 (Rattus norvegicus) (UniProt P08482); experiment: qHTS Assay for Antagonists of Acetylcholine Muscarinic M1 Receptor: Kinetic Measurement of Intracellular Calcium Response (AID 943);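 note: Fluo-4 calcium signal as peak divided by basal fluorescence over 4 min; nearly all actives have a fitted effect of over 75% in size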
# In short: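 Read-out: peak over basal Fluo-4 fluorescence, kinetic at 1 Hz for 4 min after EC80 carbachol (100 nM final). Rat M1-CHO cells, dye loaded 1 h at 37C, compound added 10 min before agonist.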
# [10] = target: Muscarinic acetylcholine receptor M1 (Rattus norvegicus) (UniProt P08482); experiment: qHTS Assay for Antagonists of Acetylcholine Muscarinic M1 Receptor: Measurement of IP-One Response (AID 944); note: nearly all actives have a fitted effect of over 75% in size
# In short: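 Read-out: HTRF competition between d2-IP1 and Eu-cryptate anti-IP1 antibody, emission 620 and 665 nm. Stimulus was carbachol, EC80 (200 nM), for 30 min in M1-CHO cells (rat receptor), after 10 min compound pre-treatment.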
# [11] = target: Pyruvate kinase (Leishmania mexicana) (UniProt Q27686); experiment: qHTS Validation Assay for Inhibitors of Leishmania Mexicana Pyruvate Kinase (AID 945)
# In short: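 Purified LmPYK (E451W mutant, 0.2 nM) was incubated 1 h at room temperature with 0.5 mM PEP and 0.1 mM ADP in 50 mM imidazole pH 7.2, 50 mM KCl, 7 mM MgCl2; ATP formed was read by PKLight luminescence, normalized to DMSO wells.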
# [12] = target: Pyruvate kinase PKM (Homo sapiens) (UniProt P14618); experiment: qHTS Assay for Activators of Human Muscle Pyruvate Kinase (AID 954; active = well fitted curve in the direction sought with a large enough effect, not every such curve was filed as active)
# In short: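 Screening used highly purified human pyruvate kinase M2 under submaximal activity, with PEP at its Km and ADP below Km. After an hour at room temperature, ATP was read by luciferase luminescence.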
# [13] = target: Alpha-galactosidase A (Homo sapiens) (UniProt P06280); experiment: Counterscreen for Glucocerebrosidase Inhibitors: qHTS Assay for Human alpha-Galactosidase at pH 4.5 (AID 992)
# In short: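 Each compound is preincubated briefly with 2 nM enzyme before substrate addition (80 uM); plates then sit 20 min at ambient temperature, are quenched with 1M NaOH/1M glycine, and read fluorometrically.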
# [14] = target: alpha-glucosidase (Oryza sativa, rice) (UniProt Q653V4); experiment: Counterscreen for Glucocerebrosidase Inhibitors: qHTS Assay for Rice alpha-Glucosidase at pH 5.0 (AID 997)
# In short: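 Endpoint fluorogenic assay at pH 5.0: compounds (0.7 nM to 77 uM) titrated against 4 nM rice enzyme and 400 uM 4-MU-alpha-glucoside for 20 min at room temperature; NaOH/glycine stop, read ex 365/em 440 nm, Hill-fitted AC50.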
# [15] = target: ATP-dependent 6-phosphofructokinase (Trypanosoma brucei brucei) (UniProt O15648); experiment: qHTS Assay to Find Inhibitors of T. brucei phosphofructokinase: hit validation (AID 492961);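 note: luminescence reports ADP formed as PFK phosphorylates fructose-6-phosphate with ATP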
# In short: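 In this biochemical qHTS validation, titrated compounds were tested against 1.25 nM PFK with 0.1 mM ATP and 0.5 mM F6P. Percent activity came from controls lacking or containing enzyme.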
# [16] = target: Luciferin 4-monooxygenase (Photinus pyralis) (UniProt P08659); experiment: Biochemical firefly luciferase enzyme assay for NPC (AID 624030);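 note: purified P. pyralis luciferase at 10 nM with luciferin and ATP substrate; nearly all actives have a fitted effect of over 70% in size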
# In short: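 Direct inhibition of firefly luciferase enzyme (10 nM final, 50 mM Tris Acetate) assessed by luminescence within 5 minutes. Percent activity scaled between DMSO and PTC124 positive control, with concentration-effect curves classified by fit quality and response.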
# [17] = S16 Schwann cell viability assay (CellTiter-Glo assay) (AID 624031);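 note: cellular ATP luminescence as a viability measure; nearly all actives have a fitted effect of over 70% in size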
# In short: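 CellTiter-Glo ATP luminescence counter-screen in untransfected S16 rat Schwann cells, 24h compound exposure at 37 degree Celsius after overnight seeding (500-750 cells/well); response scaled between cell-free wells and DMSO (0% activity), curves classed by r2 and magnitude.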
# [18] = S16 Schwann cell PMP22 intronic element firefly luciferase assay (AID 624032); note: nearly all actives have a fitted effect of over 30% in size
# In short: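 Luciferase reporter of PMP22 intronic-element expression in stably transfected S16 rat Schwann cells, read by ONE-Glo luminescence after 24 h compound exposure at 37 C. Activity scaled between DMSO (0%) and positive-control PTC124; concentration-effect curves quality-classified.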
# [19] = tested on: 7G8; experiment: qHTS profiling for inhibitors of Plasmodium falciparum proliferation (AID 504749); note: nearly all actives have a fitted effect of over 60% in size; note: potency is the fitted concentration of half-maximal effect; settings: P. falciparum in erythrocytes, SYBR Green DNA, 72 h; series mostly up to 28.7 µM
# In short: (§1)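 In a 72 h erythrocytic culture (37 C, humidified, 5% CO2) at 2.5% hematocrit and 0.3% starting parasitemia, compounds were tested; SYBR Green I in detergent lysis buffer stained parasite DNA overnight.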
# [20] = tested on: CP192; experiment: as above; settings: P. falciparum in erythrocytes, SYBR Green DNA, 72 h; series mostly up to 28.7 µM
# In short: as §1
# [21] = tested on: CP201; experiment: as above; settings: P. falciparum in erythrocytes, SYBR Green DNA, 72 h; series mostly up to 28.7 µM
# In short: as §1
# [22] = tested on: CP203; experiment: as above; settings: P. falciparum in erythrocytes, SYBR Green DNA, 72 h; series mostly up to 28.7 µM
# In short: as §1
# [23] = tested on: CP262; experiment: as above; settings: P. falciparum in erythrocytes, SYBR Green DNA, 72 h; series mostly up to 28.7 µM
# In short: as §1
# [24] = tested on: CP266; experiment: as above; settings: P. falciparum in erythrocytes, SYBR Green DNA, 72 h; series mostly up to 28.7 µM
# In short: as §1
# [25] = tested on: CP315; experiment: as above; settings: P. falciparum in erythrocytes, SYBR Green DNA, 72 h; series mostly up to 28.7 µM
# In short: as §1
# [26] = tested on: DIV14; experiment: as above; settings: P. falciparum in erythrocytes, SYBR Green DNA, 72 h; series mostly up to 28.7 µM
# In short: as §1
# [27] = tested on: FAB9; experiment: as above; settings: P. falciparum in erythrocytes, SYBR Green DNA, 72 h; series mostly up to 28.7 µM
# In short: as §1
# [28] = tested on: HB3; experiment: as above; settings: P. falciparum in erythrocytes, SYBR Green DNA, 72 h; series mostly up to 28.7 µM
# In short: as §1
# [29] = tested on: PC15; experiment: as above; settings: P. falciparum in erythrocytes, SYBR Green DNA, 72 h; series mostly up to 28.7 µM
# In short: as §1
# [30] = tested on: PC26; experiment: as above; settings: P. falciparum in erythrocytes, SYBR Green DNA, 72 h; series mostly up to 28.7 µM
# In short: as §1
# [31] = tested on: PC49; experiment: as above; settings: P. falciparum in erythrocytes, SYBR Green DNA, 72 h; series mostly up to 28.7 µM
# In short: as §1
# [32] = tested on: W2; experiment: as above; settings: P. falciparum in erythrocytes, SYBR Green DNA, 72 h; series mostly up to 28.7 µM
# In short: as §1
# Glucocorticoid receptor (Homo sapiens), sequence (P04150 whole entry, looked up, the tested form may be a part): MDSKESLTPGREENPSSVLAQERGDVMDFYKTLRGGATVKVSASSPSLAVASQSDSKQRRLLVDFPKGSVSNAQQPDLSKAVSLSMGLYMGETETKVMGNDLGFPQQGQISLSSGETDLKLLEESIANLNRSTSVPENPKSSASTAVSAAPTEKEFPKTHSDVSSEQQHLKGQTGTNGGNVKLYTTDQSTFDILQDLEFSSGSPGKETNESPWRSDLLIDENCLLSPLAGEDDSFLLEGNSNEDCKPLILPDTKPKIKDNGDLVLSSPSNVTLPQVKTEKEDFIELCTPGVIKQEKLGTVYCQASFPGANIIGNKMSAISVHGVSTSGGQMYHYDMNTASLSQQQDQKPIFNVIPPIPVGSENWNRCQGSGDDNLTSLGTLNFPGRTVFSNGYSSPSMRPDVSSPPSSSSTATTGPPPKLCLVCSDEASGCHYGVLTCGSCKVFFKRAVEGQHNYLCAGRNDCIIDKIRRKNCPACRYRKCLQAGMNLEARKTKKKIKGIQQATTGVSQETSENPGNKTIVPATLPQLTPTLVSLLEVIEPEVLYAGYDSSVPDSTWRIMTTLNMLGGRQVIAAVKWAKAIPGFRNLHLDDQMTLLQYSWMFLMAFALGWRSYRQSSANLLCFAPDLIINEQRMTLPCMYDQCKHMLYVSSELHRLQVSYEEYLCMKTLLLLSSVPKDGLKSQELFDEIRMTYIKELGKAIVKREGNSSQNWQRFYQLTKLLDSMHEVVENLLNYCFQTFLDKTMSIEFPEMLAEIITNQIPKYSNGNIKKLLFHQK
# Muscarinic acetylcholine receptor M1 (Rattus norvegicus), sequence (P08482 whole entry, looked up): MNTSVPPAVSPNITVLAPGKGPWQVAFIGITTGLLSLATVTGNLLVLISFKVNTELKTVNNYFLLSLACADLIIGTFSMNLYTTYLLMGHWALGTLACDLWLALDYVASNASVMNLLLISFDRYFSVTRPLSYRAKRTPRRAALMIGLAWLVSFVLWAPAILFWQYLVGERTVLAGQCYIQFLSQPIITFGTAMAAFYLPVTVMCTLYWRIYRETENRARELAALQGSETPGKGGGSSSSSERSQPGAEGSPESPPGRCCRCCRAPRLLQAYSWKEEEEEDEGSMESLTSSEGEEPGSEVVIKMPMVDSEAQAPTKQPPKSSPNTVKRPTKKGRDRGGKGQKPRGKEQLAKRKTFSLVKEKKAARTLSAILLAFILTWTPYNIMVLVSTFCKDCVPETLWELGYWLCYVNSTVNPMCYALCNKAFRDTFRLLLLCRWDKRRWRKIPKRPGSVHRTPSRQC
# Alpha-galactosidase A (Homo sapiens), sequence (P06280 whole entry, looked up): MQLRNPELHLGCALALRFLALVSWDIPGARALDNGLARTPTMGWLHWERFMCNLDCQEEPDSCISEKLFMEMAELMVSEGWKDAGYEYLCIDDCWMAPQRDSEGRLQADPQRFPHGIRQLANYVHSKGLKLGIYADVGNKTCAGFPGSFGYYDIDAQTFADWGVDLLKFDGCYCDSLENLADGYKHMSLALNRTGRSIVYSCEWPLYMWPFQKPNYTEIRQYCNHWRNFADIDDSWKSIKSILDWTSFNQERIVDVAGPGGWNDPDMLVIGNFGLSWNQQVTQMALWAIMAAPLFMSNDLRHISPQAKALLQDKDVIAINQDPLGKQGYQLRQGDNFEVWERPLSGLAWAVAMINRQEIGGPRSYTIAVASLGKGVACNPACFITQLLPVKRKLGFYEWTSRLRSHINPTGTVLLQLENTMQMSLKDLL
# Pyruvate kinase (Leishmania mexicana), sequence (Q27686 2-499 E452W): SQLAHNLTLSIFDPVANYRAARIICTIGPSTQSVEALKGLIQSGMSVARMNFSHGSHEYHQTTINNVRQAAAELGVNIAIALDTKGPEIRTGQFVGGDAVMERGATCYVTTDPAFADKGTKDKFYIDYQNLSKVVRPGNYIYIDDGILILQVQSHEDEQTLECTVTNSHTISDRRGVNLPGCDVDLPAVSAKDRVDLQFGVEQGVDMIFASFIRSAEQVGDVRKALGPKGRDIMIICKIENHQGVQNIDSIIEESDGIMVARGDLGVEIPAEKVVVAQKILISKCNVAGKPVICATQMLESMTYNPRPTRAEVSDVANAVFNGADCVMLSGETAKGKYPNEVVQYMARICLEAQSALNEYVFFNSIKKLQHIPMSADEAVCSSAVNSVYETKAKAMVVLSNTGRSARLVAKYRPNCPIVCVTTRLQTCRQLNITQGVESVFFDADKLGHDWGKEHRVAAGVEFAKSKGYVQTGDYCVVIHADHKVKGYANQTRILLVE
# Guanine nucleotide-binding protein G(i) subunit alpha-1 (Homo sapiens), sequence (P63096 whole entry, looked up): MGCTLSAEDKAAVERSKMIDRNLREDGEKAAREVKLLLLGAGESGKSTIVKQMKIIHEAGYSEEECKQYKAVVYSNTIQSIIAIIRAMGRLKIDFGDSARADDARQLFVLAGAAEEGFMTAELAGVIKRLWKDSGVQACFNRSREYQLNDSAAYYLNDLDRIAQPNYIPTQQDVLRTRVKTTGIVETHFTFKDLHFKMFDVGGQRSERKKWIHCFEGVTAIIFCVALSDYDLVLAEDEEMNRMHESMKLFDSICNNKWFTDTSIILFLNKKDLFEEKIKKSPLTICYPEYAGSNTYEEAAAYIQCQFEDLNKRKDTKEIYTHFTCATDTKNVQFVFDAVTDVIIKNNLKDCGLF
# Pyruvate kinase PKM (Homo sapiens), sequence (P14618 whole entry, looked up): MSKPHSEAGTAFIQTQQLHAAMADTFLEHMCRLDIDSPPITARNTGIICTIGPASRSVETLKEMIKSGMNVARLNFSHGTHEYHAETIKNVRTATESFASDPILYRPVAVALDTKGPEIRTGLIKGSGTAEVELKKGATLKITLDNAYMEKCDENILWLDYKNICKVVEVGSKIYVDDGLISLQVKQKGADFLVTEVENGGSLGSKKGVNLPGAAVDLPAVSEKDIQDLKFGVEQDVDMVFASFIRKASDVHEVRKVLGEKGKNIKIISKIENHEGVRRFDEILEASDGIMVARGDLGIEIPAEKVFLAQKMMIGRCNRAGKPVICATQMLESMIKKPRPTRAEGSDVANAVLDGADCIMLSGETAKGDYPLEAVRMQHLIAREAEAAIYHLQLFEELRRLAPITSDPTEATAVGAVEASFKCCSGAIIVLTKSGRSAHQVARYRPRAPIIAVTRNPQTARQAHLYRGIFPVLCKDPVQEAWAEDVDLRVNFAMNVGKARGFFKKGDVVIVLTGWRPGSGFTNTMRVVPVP
# Luciferin 4-monooxygenase (Photinus pyralis), sequence (P08659 whole entry, looked up): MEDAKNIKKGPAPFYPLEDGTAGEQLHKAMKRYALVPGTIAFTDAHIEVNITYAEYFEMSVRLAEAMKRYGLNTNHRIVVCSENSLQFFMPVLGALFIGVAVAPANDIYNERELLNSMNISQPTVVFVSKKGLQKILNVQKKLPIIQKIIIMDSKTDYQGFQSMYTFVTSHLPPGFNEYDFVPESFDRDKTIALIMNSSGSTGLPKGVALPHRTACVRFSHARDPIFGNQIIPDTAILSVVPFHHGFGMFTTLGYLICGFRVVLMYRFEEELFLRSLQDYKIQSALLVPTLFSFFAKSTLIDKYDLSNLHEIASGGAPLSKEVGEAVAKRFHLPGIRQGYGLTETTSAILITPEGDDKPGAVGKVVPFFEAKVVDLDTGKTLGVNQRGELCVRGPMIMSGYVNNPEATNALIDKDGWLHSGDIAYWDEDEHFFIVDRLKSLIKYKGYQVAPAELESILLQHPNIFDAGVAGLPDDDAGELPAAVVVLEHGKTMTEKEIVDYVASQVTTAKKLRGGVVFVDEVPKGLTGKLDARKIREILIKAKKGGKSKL
# ATP-dependent 6-phosphofructokinase (Trypanosoma brucei brucei), sequence (O15648 whole entry, looked up): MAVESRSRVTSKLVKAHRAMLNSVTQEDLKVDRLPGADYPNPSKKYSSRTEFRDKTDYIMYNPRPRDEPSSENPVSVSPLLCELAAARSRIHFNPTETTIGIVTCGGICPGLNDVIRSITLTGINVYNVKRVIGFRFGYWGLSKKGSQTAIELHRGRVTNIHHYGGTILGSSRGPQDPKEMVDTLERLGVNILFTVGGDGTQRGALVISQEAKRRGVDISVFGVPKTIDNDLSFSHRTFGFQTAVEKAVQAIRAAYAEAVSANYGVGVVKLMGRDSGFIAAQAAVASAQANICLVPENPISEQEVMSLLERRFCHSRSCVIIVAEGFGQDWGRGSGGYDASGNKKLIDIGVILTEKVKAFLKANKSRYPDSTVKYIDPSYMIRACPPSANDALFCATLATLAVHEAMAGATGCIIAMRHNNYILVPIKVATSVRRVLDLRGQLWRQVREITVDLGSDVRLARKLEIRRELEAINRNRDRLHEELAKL
smiles,measurement,setting,value
CC1(C)Cc2c(C#N)c(OCC(=O)c3ccc(Cl)cc3)nc(-c3ccoc3)c2CO1,"activity change, negative = inhibition",[1],-4.81%
same,Potency,[2],> 20.6 µM
OCCNc1ncnc2c1c(-c1ccccc1)c(-c1ccccc1)n2Cc1ccco1,"activity change, negative = inhibition",[1],-23.1%
same,Potency,[2],> 20.6 µM
CCCCc1ccc(NC(=O)CSC2=C(C#N)C(c3ccco3)C3=C(CCCC3=O)N2)cc1 (stereo unspecified),"activity, negative = inhibition",[3],-23.6%
same,Potency,[2],> 20.6 µM
CCOC(=O)CSc1nc(N)c(C(=O)Nc2ccc(N(C)C)cc2)s1,"activity change, negative = inhibition",[1],0.0938%
same,Potency,[2],> 20.6 µM
CSc1nc(N)c(C#N)c(-c2ccccc2Cl)c1C#N,"activity change, negative = inhibition",[1],19.4%
same,Potency,[2],> 20.6 µM
Nc1ncnc2c1ncn2[C@@H]1O[C@@H](CO)[C@H](O)[C@@H]1O,"activity change, negative = inhibition",[1],4.32% [at 38 µM]
same,Potency,[2],> 46 µM
same,Potency,[4],> 46 µM
same,Potency,[5],inactive
same,outcome,[6],inactive
same,Potency,[7],4.47 µM (active)
same,Potency,[8],inactive
same,Potency,[9],inactive
same,Potency,[10],inactive
same,Potency,[11],inactive
same,outcome,[12],inactive
same,outcome,[13],inactive
same,outcome,[14],inactive
COc1cc([C@H]2c3cc4c(cc3[C@@H](O[C@H]3O[C@H]5CO[C@@H](C)O[C@H]5[C@@H](O)[C@@H]3O)[C@@H]3COC(=O)[C@H]23)OCO4)cc(OC)c1O,"activity change, negative = inhibition",[1],-0.949%
same,"activity, negative = inhibition",[3],-20.6%
same,Potency,[5],inactive
same,Potency,[15],inactive
same,Potency,[16],inactive
same,Potency,[17],inactive
same,Potency,[18],inactive
same,Potency,[19],15.8 µM (active)
same,Potency,[20],inactive
same,Potency,[21],inactive
same,Potency,[22],inactive
same,Potency,[23],inactive
same,Potency,[24],inactive
same,Potency,[25],inactive
same,Potency,[26],inactive
same,Potency,[27],inactive
same,Potency,[28],inactive
same,Potency,[29],inactive
same,Potency,[30],inactive
same,Potency,[31],inactive
same,Potency,[32],13.5 µM (active)
COc1ccc(-c2nnc3sc(-c4ccccc4OC)nn23)cc1,"activity change, negative = inhibition",[1],-23.6%
same,Potency,[2],> 20.6 µM
